“And” between values parts separate entries of the source, which are not always exact repeats. Identical values can stand only once. In all, about 5,500 compounds went through this assay and about 2,000 (36%) were called active. Inconclusive results (about 18%) are left out. Cut-off read from the data, not from the text of the source: active = normalized growth mostly below about 0.91 (no sharp cut-off); inconclusive = no clear call, values can overlap the other calls; inactive = mostly above about 0.92. The list shows a part of the results.
Experiment: chemical genetic growth profiling, strain panel (AID 1159580);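 note: tested at 20 µM; growth read once vehicle control cultures reached saturation at 30 °C; 1 = growth at the plate median or of vehicle wells; lower values mean less growth of the strain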
Conditions: S. cerevisiae deletion strains, growth OD

Measured: normalized growth

Oc1cc(O)c2c(c1)O[C@H](c1ccc(O)c(O)c1)[C@@H](O)C2
inactive: locus YAL021C, strain ccr4, stronger effect = lower value 1.03 | locus YAL026C, strain drs2, stronger effect = lower value 1.01 | locus YAL030W, strain snc1, stronger effect = lower value 1.01 | locus YBL061C, strain skt5, stronger effect = lower value 1.01 | locus YBR009C, strain hhf1, stronger effect = lower value 0.993 | locus YBR021W, strain FUR4, stronger effect = lower value 1.05 | locus YBR023C, strain chs3, stronger effect = lower value 1.02 | locus YBR171W, strain sec66, stronger effect = lower value 1.01 | locus YBR229C, strain ROT2, stronger effect = lower value 0.957 | locus YBR231C, strain swc5, stronger effect = lower value 1.01 | locus YBR279W, strain paf1, stronger effect = lower value 1.01 | locus YCL011C, strain gbp2, stronger effect = lower value 1.01 | locus YCL016C, strain dcc1, stronger effect = lower value 1.01 | locus YCL029C, strain bik1, stronger effect = lower value 0.972 | locus YCL061C, strain MRC1, stronger effect = lower value 1.01 | locus YCL069W, strain vba3, stronger effect = lower value 1 | locus YCR088W, strain abp1, stronger effect = lower value 1.01 | locus YDL005C, strain med2, stronger effect = lower value 1.01 | locus YDL035C, strain GPR1, stronger effect = lower value 0.985 | locus YDL040C, strain nat1, stronger effect = lower value 1 | locus YDL074C, strain BRE1, stronger effect = lower value 1 | locus YDL101C, strain DUN1, stronger effect = lower value 0.979 | locus YDL185W, strain tfp1, stronger effect = lower value 0.978 | locus YDL192W, strain arf1, stronger effect = lower value 0.992 | locus YDR001C, strain nth1, stronger effect = lower value 0.994 | locus YDR069C, strain doa4, stronger effect = lower value 1.02 | locus YDR101C, strain arx1, stronger effect = lower value 1.03 | locus YDR137W, strain rgp1, stronger effect = lower value 1.03 | locus YDR159W, strain sac3, stronger effect = lower value 1 | locus YDR162C, strain NBP2, stronger effect = lower value 0.962 | locus YDR195W, strain ref2 0.972 | locus YDR297W, strain sur2, stronger effect = lower value 1.01 | locus YDR318W, strain mcm21, stronger effect = lower value 0.981 | locus YDR334W, strain swr1, stronger effect = lower value 1 | locus YDR335W, strain msn5, stronger effect = lower value 1.01 | locus YDR388W, stronger effect = lower value 0.963 | locus YDR392W, strain spt3, stronger effect = lower value 0.981 | locus YDR502C, strain sam2, stronger effect = lower value 1.01 | locus YEL003W, strain gim4, stronger effect = lower value 1.02 | locus YEL037C, strain rad23, stronger effect = lower value 1.01 | locus YEL061C, strain CIN8 (second series), stronger effect = lower value 1 | locus YEL061C, strain CIN8, stronger effect = lower value 0.988 | locus YER015W, strain faa2, stronger effect = lower value 1 | locus YER016W, strain bim1, stronger effect = lower value 0.997 | locus YER110C, stronger effect = lower value 0.98 | locus YER111C, strain swi4, stronger effect = lower value 0.988 | locus YER155C, strain BEM2 (second series), stronger effect = lower value 1.01 | locus YER155C, strain BEM2, stronger effect = lower value 0.991 | locus YER167W, strain BCK2, stronger effect = lower value 0.994 | locus YFR010W, strain ubp6, stronger effect = lower value 1.02 | locus YGL078C, strain dbp3, stronger effect = lower value 0.99 | locus YGL086W, strain mad1, stronger effect = lower value 1.04 | locus YGL167C, strain pmr1, stronger effect = lower value 1.01 | locus YGL173C, strain kem1, stronger effect = lower value 1.01 | locus YGL227W, strain vid30, stronger effect = lower value 1 | locus YGL240W, strain doc1, stronger effect = lower value 1.01 | locus YGL248W, strain PDE1, stronger effect = lower value 0.988 | locus YGL253W, strain hxk2, stronger effect = lower value 1.01 | locus YGR078C, strain PAC10, stronger effect = lower value 0.976 | locus YGR135W, strain pre9, stronger effect = lower value 0.966 | locus YGR252W, strain gcn5, stronger effect = lower value 0.947 | locus YHR013C, strain ard1, stronger effect = lower value 0.984 | locus YHR027C, strain rpn1, stronger effect = lower value 1.01 | locus YHR030C, strain SLT2, stronger effect = lower value 0.996 and 0.983 | locus YHR079C, strain IRE1 (second series), stronger effect = lower value 0.979 | locus YHR079C, strain IRE1, stronger effect = lower value 0.974 | locus YHR094C, strain hxt1, stronger effect = lower value 0.972 | locus YHR129C, strain ARP1, stronger effect = lower value 0.998 | locus YHR142W, strain chs7, stronger effect = lower value 1.03 | locus YHR200W, strain rpn10, stronger effect = lower value 0.975 | locus YIL066C, strain RNR3, stronger effect = lower value 0.992 | locus YIL073C, strain SPO22, stronger effect = lower value 1.02 | locus YIL125W, strain kgd1, stronger effect = lower value 1 | locus YIR030C, strain dcg1, stronger effect = lower value 0.994 | locus YJL092W, strain hpr5, stronger effect = lower value 1 | locus YJL095W, strain BCK1 (second series), stronger effect = lower value 1 | locus YJL095W, strain BCK1, stronger effect = lower value 0.977 and 0.984 | locus YJL115W, strain asf1, stronger effect = lower value 1 | locus YJL129C, strain trk1, stronger effect = lower value 1.01 | locus YJL134W, strain LCB3, stronger effect = lower value 0.989 | locus YJL154C, strain vps35, stronger effect = lower value 1 | locus YJL164C, strain tpk1, stronger effect = lower value 1.01 | locus YJL166W, strain qcr8, stronger effect = lower value 1.02 | locus YJL168C, strain set2, stronger effect = lower value 0.99 | locus YJL187C, strain SWE1 (second series), stronger effect = lower value 0.971 | locus YJL187C, strain SWE1, stronger effect = lower value 1.01 | locus YJR043C, strain POL32, stronger effect = lower value 1.01

— PubChem BioAssay AID1159580 (chemical genetic matrix, 2015)
